High-throughput results: PubChem BioAssay, Broad Institute
MITF TRPM1 inh = MITF TRPM1 promoter inhibition in SK-MEL-5 cells | AID 488899 | actives 0.83% (n = 330,000) | SK-MEL-5 TRPM1 promoter luciferase, 24 h | inhibition, % at 12.5 µM;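 active = mean inhibition across replicates of 60% or more, whatever share of single replicates reaches that level; inconclusive = some that reach 60%, reason not given; inactive = mean inhibition across replicates below 60%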
PAX8 inh HTS = lowers PAX8-driven luciferase in RMG-I cells; actives 1.2% (n = 360,000); RMG-I TPO-luciferase reporter, SteadyGlo, 24 h; AID 652154; inhibition, % at 12.6 µM;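 active = mean replicate inhibition at least 60% with every replicate also reaching 60%; inconclusive = only one of the two criteria is met; inactive = mean below 60% and not all replicates reaching 60%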;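 note: luciferase light reporting Pax8 driven TPO promoter activity; plate controls were median of neutral control wells for no effect and mitoxantrone controls for full effect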
Shn3 3UTR inh = Schnurri-3 reporter inhibition in Clone20 osteoblasts | AID 588674 | actives 0.52% (n = 360,000) | Clone20 osteoblast Shn3 3'UTR firefly luciferase, 24 h | inhibition, % at 12.5 µM;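 active = mean inhibition of at least 75% with every replicate also reaching 75%; inconclusive = mean inhibition at least 75% but some replicate below; inactive = mean inhibition below 75%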;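 note: 0% = median of neutral control wells and 100% = pilot-screen positive control compound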
LGR2 antag = Drosophila LGR2 receptor signaling inhibition | inhibition, % at 9.99 µM | actives 0.35% (n = 380,000) | HEK293 LGR2, CRE-luciferase, bursicon-stimulated, 4 h;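 active = drop in luminescence signal, shown as inhibition above about 50% in the replicate tests, limit read from the data, passing the limit was not always enough; inconclusive = probably only some replicates passing the limit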;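 note: agonist challenge used bursicon conditioned medium at about half maximal strength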
LMP1 NFkB inh = Epstein-Barr LMP1 NF-kappaB reporter inhibition; actives 0.69% (n = 350,000); LMP1-induced NF-kappaB luciferase reporter cells, luminescence; AID 504558; inhibition, % at 12.5 µM; in the data active = inhibition above about 41%; inconclusive = no clear call, values can overlap the other calls;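 note: 0% = neutral control wells and 100% = reference inhibitor control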
EWS-Fli block = inhibitors of EWS/Fli oncoprotein transcriptional activity | inhibition, % at 12.6 µM | AID 651661 | actives 0.67% (n = 350,000) | A673 NR0B1-luciferase reporter, viability-normalised;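 active = mean inhibition of at least 50% after viability correction, with every replicate also passing that limit; inconclusive = mean reaches 50% but only one of two replicates passes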;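 note: firefly luciferase signal divided by Alamar Blue viability fluorescence both relative to DMSO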
* = called active by the depositor; ? = inconclusive; . = no result shown. Hits are enriched below; roughly 2.2% of the tested compounds scored in any of these assays.

SMILES | MITF TRPM1 inh | PAX8 inh HTS | Shn3 3UTR inh | LGR2 antag | LMP1 NFkB inh | EWS-Fli block
COCCCn1c(N)c(C(=O)OCCOC)c2nc3ccccc3nc21 | 12.3 | . | -4.3 | . | -0.8 | .
Cc1cccc(C)c1-n1nnnc1C(c1cccc2ccccc12)N1CCC(n2c(=O)[nH]c3ccccc32)CC1 (configuration not stated) | . | -9.6 | 4.2 | 15.8 | . | 9.8
C=Cc1cc(OC)c2c(c1)c(=O)oc1c2cc(OC)c2c(O)ccc(C3OC(C)C(O)C(C)(O)C3O)c21 (configuration not stated) | 77.6* | 88.8* | 11.8 | . | 88.4* | 27.7
CCCCCn1c(=O)c(C(=O)Nc2cnccn2)c(O)c2ccccc21 | 66.4* | 8.0 | 81.6 | 11.4 | 30.1 | 2.8
COC(=O)C1=C(C(=O)OC)SC2(S1)C(C(=O)OC)=C(C(=O)OC)Sc1c2ssc1=O | 101.1* | 26.2 | 97.6* | -32.2 | -20.2 | 44.9
Clc1ccc(C(c2ccc(Cl)cc2)n2cc[n+](CC(OCc3ccc(Cl)cc3Cl)c3ccc(Cl)cc3Cl)c2)cc1 (configuration not stated) | 102.7* | 97.3* | 87.2* | 86.6* | 0.2 | 49.4
CC12CCC(O)CC1CCC1C2CCC2(C)C(C3=CC(=O)OC3)C(O)CC12O (configuration not stated) | 27.8 | 45.5 | 38.2 | 77.1* | -2.9 | 36.4
CC(O)C1C=CC=CC(=O)OC2CC3OC4C5OC5(C)C(O)CC4(COC(=O)C(O)C(C)CCO1)C2(C)C31CO1 (configuration not stated) | 79.2* | 112.7* | 96.5* | 103.7* | 88.3* | 29.4
Cc1cccc(N2C(=O)NC(=O)/C(=C\c3cccn3-c3ccc(Cl)cc3)C2=O)c1 | ? | . | 40.0 | 60.1* | -1.1 | .
CC1=CC2OC3CC4OC(=O)C=CC=CC(=O)OCCC(C)C(O)C(=O)OCC2(CC1)C4(C)C31CO1 (configuration not stated) | 103.5* | 102.2* | 97.8* | . | 81.7* | 18.8
O=C(O)[C@H]1[C@H](CO)[C@H]2Cn3c(ccc(-c4ccc(F)cc4)c3=O)[C@@H]1N2CC1CCCC1 | . | 23.5 | . | -19.9 | . | -3.3
CC1=C2C[C@H]3[C@@H](CC=C4C[C@@H](O)CC[C@@]43C)[C@@H]2CC[C@]12O[C@@H]1C[C@H](C)CN[C@@H]1C2C (some centres not stated) | . | 1.9 | . | . | . | 5.2
Cc1ccc(N2C(=O)NC(=O)/C(=C\C=C\c3ccco3)C2=O)cc1 | 101.8* | 9.8 | 71.3 | 4.3 | 2.1 | 55.9*
Cc1cc(C)cc(N2C(=O)NC(=O)/C(=C/c3cccn3-c3ccc(Cl)cc3)C2=O)c1 | 50.9 | 36.2 | 74.8 | ? | -10.4 | 32.3
COc1ccc(CC2C(=O)NC(C)C(=O)N(C)C3C(=O)N(C)C(Cc4ccc(O)c(c4)Oc4ccc(cc4)C3O)C(=O)NC(C)C(=O)NC(C)C(=O)N2C)cc1 (configuration not stated) | 104.2* | 110.5* | . | 98.9* | 84.6* | 43.9
O=C1NC(=O)N(c2ccccc2)C(=O)/C1=C/C=C/c1ccco1 | 94.7* | -23.8 | -6.4 | -9.0 | -4.4 | 59.7*
CCOC(=O)c1c(N)n(CCCOC(=O)c2ccco2)c2nc3ccccc3nc12 | 88.6* | . | 14.3 | . | -0.6 | .
Clc1ccc(COC(Cn2ccnc2)c2ccc(Cl)cc2Cl)cc1 (configuration not stated) | 13.8 | 3.9 | 24.7 | 23.6 | -5.3 | 11.6
Cn1cc(/C=C2\C(=O)NC(=O)N(c3ccccc3)C2=O)c2ccccc21 | -16.5 | 7.8 | 4.6 | 3.2 | 9.7 | 5.6
N#Cc1cccc(-c2ccc([C@@H]3[C@@H](CO)N4CCCCN(C(=O)Cc5ccccc5)C[C@H]34)cc2)c1 | . | 6.1 | . | -12.8 | . | -2.3
CN(C)C(=O)O/N=C(\N)COc1ccc(C(C)(C)C)cc1 | -9.7 | -3.9 | -16.9 | -9.7 | -14.0 | 56.8*
O=C(O)CCC(=O)NCCC1=c2ccccc2=N/C1=C\c1c(O)n(Cc2ccc(F)cc2)c(=S)[nH]c1=O | 24.7 | 62.5* | 5.2 | 9.5 | -2.7 | 11.0
Cc1cccc(N2C(=O)NC(=O)/C(=C\C=C\c3ccco3)C2=O)c1 | 98.2* | 7.8 | 97.6* | 14.9 | -21.5 | 67.4*
O=c1[nH]c2ccccc2n1C1CCN(C(c2cccc3ccccc23)c2nnnn2-c2ccc3c(c2)OCCO3)CC1 (configuration not stated) | . | 98.0* | 17.1 | 8.0 | . | 10.2
Cc1cccc(C)c1-n1nnnc1C(C1CC1)N1CCC(n2c(=O)[nH]c3ccccc32)CC1 (configuration not stated) | . | 14.0 | 7.5 | -2.5 | . | -4.3
SMILES | MITF TRPM1 inh | PAX8 inh HTS | Shn3 3UTR inh | LGR2 antag | LMP1 NFkB inh | EWS-Fli block
Cc1cccc(S(=O)(=O)N2[C@@H]3Cn4c(ccc(-c5ccncc5)c4=O)[C@H]2[C@@H](C(=O)O)[C@@H]3CO)c1 | . | 0.8 | . | 0.8 | . | -4.4
Cc1cc([N+](=O)[O-])c2ccccc2[n+]1[O-] | 78.2* | . | ? | . | 89.7* | .
CCCC#Cc1ccc([C@@H]2[C@H]3CN(C(=O)Cc4ccccn4)CCCCN3[C@H]2CO)cc1 | . | -1.6 | . | -10.7 | . | 0.3
CCCCCn1c(=O)c(C(=O)Nc2ccccc2S(N)(=O)=O)c(O)c2ccccc21 | 5.2 | 83.1* | 51.1 | 26.4 | 22.9 | 16.4
COC(=O)[C@H]1[C@H](CO)[C@H]2Cn3c(ccc(-c4ccc(F)cc4)c3=O)[C@@H]1N2Cc1ccccc1 | . | -2.2 | . | -9.9 | . | -6.8
CC1CCOC(=O)C=CC=CC(=O)OC2CC3OC4C5OC5(C)C(O)CC4(COC(=O)C1O)C2(C)C31CO1 (configuration not stated) | 80.4* | 103.6* | 96.9* | 103.7* | 87.0* | 22.0
Cc1ccc(N2C(=O)NC(=O)/C(=C\C=C\c3ccco3)C2=O)cc1C | 89.9* | 31.2 | ? | 6.7 | -33.3 | 71.7*
O=C(Cc1ccccn1)N1CCCCN2[C@H](CO)[C@@H](c3ccc(-c4ccc(F)cc4)cc3)[C@H]2C1 | . | -0.2 | . | 2.7 | . | -1.8
COC(=O)[C@H]1N[C@H]2c3ccc(C4=CCCC4)c(=O)n3C[C@H]2[C@@H]1CO | . | . | . | -2.8 | . | -1.5
CCCN1[C@@H]2c3cccc(=O)n3C[C@H]1[C@H](CO)[C@H]2C(=O)N(C)C | . | . | . | 11.3 | . | 0.0
CN(C)c1ccc(/C=C/C=C2/C(=O)NC(=O)N(c3ccccc3)C2=O)cc1 | 83.1* | 32.4 | 18.5 | . | -54.2 | 57.2*
CCOC(=O)[C@@H]1[C@@H]2NC(=S)N(C)[C@@]1(COCc1ccc(OC)cc1)Oc1ccccc12 | . | 7.7 | . | . | . | -9.7
CC1=CC2OC3CC4OC(=O)C=CC=CC(C(C)O)OCC(O)C5(C)OC5C(=O)OCC2(CC1O)C4(C)C31CO1 (configuration not stated) | 90.3* | 101.8* | 97.6* | 102.1* | 97.5* | 44.9
O=C(N/N=C/c1c(O)n(Cc2ccc(F)cc2)c(=O)[nH]c1=O)c1ccccc1 | 7.5 | -4.3 | -16.8 | -2.3 | -3.6 | 10.0
